# Bioassay records as filed in PubChem.
# Hits are enriched below; roughly 4.6% of the tested compounds scored in any of these assays.
# D1 agonist = activates the human D1 dopamine receptor | P21728 | HEK293 T-REx D1 cells, calcium flux, agonist mode | activation, % at 2 µM | actives 1% (n = 360,000); also: 0% is about no effect
# Target sequence (P21728 whole entry, looked up): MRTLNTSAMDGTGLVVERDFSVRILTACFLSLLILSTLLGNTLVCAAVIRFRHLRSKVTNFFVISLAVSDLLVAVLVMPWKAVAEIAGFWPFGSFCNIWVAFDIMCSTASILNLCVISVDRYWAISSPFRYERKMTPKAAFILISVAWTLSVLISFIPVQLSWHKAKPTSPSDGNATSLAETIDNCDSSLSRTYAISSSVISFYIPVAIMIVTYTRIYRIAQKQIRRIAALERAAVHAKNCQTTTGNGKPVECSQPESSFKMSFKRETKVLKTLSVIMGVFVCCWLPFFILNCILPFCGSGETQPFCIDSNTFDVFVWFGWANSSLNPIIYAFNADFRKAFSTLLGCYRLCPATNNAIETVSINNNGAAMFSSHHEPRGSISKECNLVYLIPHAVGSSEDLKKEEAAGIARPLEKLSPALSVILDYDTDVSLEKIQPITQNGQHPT
#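 Inducible HEK293 T-REx D1 cells, force-coupled to calcium signalling, were plated at 4000 cells/well with tetracycline and held overnight at 30 C. After no-wash calcium dye loading, compound-evoked calcium rise over 180 s flagged agonists.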
# TRHR enhancer = allosterically enhances the human TRH receptor. TRHR cells, fluo-8 calcium fluorescence, EC20 TRH enhancement. P34981. enhancement, % at 2 µM. actives 0.66% (n = 360,000); in the data active = enhancement above about 30%; also: 0% is about no effect
#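 TRHR-expressing cells loaded with fluo-8 calcium dye were read kinetically (ex 480/em 530) during compound addition, then stimulated with an EC20 of TRH (10 nM final). Enhancement of the Gq-mediated intracellular calcium response was scored.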
# D1 potentiator = enhances dopamine response at the human D1 receptor; HEK293 TREx D1 cells, calcium flux, dopamine EC20 potentiation; actives 0.036% (n = 360,000); potentiation, % at 10 µM; P21728; in the data active = potentiation above about 30%; also: 0% is about no effect
# TRHR ag = activates the human TRH receptor | P34981 | TRHR cells, calcium flux fluo-8, FDSS agonist mode | activation, % at 2 µM | actives 0.18% (n = 360,000); also: 0% is about no effect
#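 Read-out: compound-evoked intracellular calcium rise in TRHR cells, fluo-8 dye, kinetic FDSS fluorescence at 1 s/cycle following a 10-cycle baseline. Cells cultured overnight before dye loading (30 min–1.5 h, RT).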
# D1 antagonist = human D1 dopamine receptor antagonism; P21728; HEK293 TREx D1 cells, calcium flux, dopamine EC80; active compounds read low; activity change, negative = inhibition, % at 10 µM; actives 3.2% (n = 360,000); in the data active = activity change below about -30%; also: % is scaled to controls: 0 for no effect and ±100 for the full control effect
#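 After overnight tetracycline induction at 30 C, force-coupled D1 HEK293 cells took up a no-wash calcium dye at room temperature. Compounds were added and monitored 180 s, and the response to EC80 dopamine was then recorded.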
# Active calls of the source: *. Rule as the data show it, unless noted: active = activation above about 30%; inactive = the rest.
SMILES,D1 agonist,TRHR enhancer,D1 potentiator,TRHR ag,D1 antagonist
CCCC(NC(=O)COc1cc2c(c3oc(=O)cc(C)c13)CCC(C)(C)O2)C(=O)O (stereo unspecified),4,-2,-8,0,9
O=C(Nc1ccccc1C(=O)Nc1nnc(C(F)(F)F)s1)c1ccccc1,26,-4,-5,2,-39*
Cc1nc(-c2ccccn2)nc(N2CCOCC2)c1Cl,4,-3,1,1,-43*
COc1ccc([C@@H]2CC(=O)c3c(O)cc(O)cc3O2)cc1O,-2,-1,-1,0,-15
COC(=O)c1cc2sccc2n1CC(=O)Nc1cc(Cl)ccc1OC,16,0,0,1,21
O=C(Cc1ccc(Cl)cc1)NNC(=S)NC(=O)c1cccs1,47*,-3,-5,5,4
C/C=C/c1ccc(OC)c(OC(C)=O)c1,1,-5,-6,0,-76*
Cc1cc(C)cc(OCC(=O)OCC(=O)N2CC(=O)Nc3ccccc32)c1,2,2,1,0,9
Cc1nnc(SCC(=O)NCC2COc3ccccc3O2)s1 (stereo unspecified),0,3,-4,0,-31*
Cc1ccc(-n2c(CCC(=O)O)ccc2-c2cccs2)cc1Cl,16,26,-1,-1,-57*
Cc1ccc2nc(-c3cc(-c4ccccc4)no3)cn2c1,1,-1,-17,0,-53*
COc1cc(C(=O)Nc2ccc3oc(-c4ccc(C)c(Br)c4)nc3c2)cc(OC)c1OC,3,3,-1,2,7
N#CC1=C(N)Oc2ccc3ccc(O)cc3c2C1c1cccnc1 (stereo unspecified),1,2,-7,0,-76*
COc1cc2c(cc1OC)CN(C(=S)NC(=O)c1ccccc1)CC2,15,-15,-2,0,-17
COCCCN(C(=S)Nc1cc(Cl)cc(Cl)c1)C(C)c1ccncc1 (stereo unspecified),1,-1,-3,0,-53*
COC(=O)c1ccc(C(=O)OC)c(NC(=O)CSCc2ccc(Br)cc2)c1,33*,7,-3,1,-42*
Cc1c(C)n(Cc2ccccc2)c2ccc(C(=O)OCCN(C)C)cc12,57*,6,-4,23,-25
O=C(NN1CCN(Cc2ccccc2)CC1)c1ccc(N2CCOCC2)c([N+](=O)[O-])c1,0,3,-2,0,-6
COc1ccc(CNS(=O)(=O)c2cnc(N)nc2)c(OC)c1,2,6,-5,0,-6
Cc1ccc(S(=O)(=O)NCC(=O)N(CC(=O)NCc2ccco2)Cc2ccco2)cc1,1,-3,-5,0,-6
Cc1cc(=O)n2nc(N3CCCC(C(=O)NCCCN4CCc5ccccc5C4)C3)sc2n1 (stereo unspecified),5,4,-3,0,-32*
CCCCN(C(=O)CSc1ncn[nH]1)c1c(N)n(Cc2ccccc2)c(=O)[nH]c1=O,5,-5,-10,0,4
COc1cc(NC(=S)N2CCN(C/C=C/c3ccccc3)CC2)cc(OC)c1,3,-2,2,0,-3
Cc1ccc(C(=O)c2cc3c(cc2N)OCCO3)cc1,-1,0,-5,0,-76*
Cc1ccc(NC(=O)Nc2ccccc2)cc1[N+](=O)[O-],24,-7,-10,2,-33*
SMILES,D1 agonist,TRHR enhancer,D1 potentiator,TRHR ag,D1 antagonist
O=[N+]([O-])c1ccc2nc(SCc3cn4ccccc4n3)[nH]c2c1,3,-5,0,0,-16
O=C1CN(C(=O)COC(=O)c2cccc(S(=O)(=O)NCc3ccccc3)c2)c2ccccc2N1,10,12,-3,-3,1
Cc1csc2nc3cc(C(N)=O)ccc3c(=O)n12,9,-3,-2,-1,-44*
COc1ccc(N2CCN(CNC(=O)c3ccccc3)CC2)cc1,0,-1,-5,1,4
COc1cc(N2CCCC2)c(OC)cc1/C=C(/C#N)c1ccc(Br)cc1,39*,1,-4,8,-15
COc1ccccc1C(=O)NCC1(N2CCN(C)CC2)CCCCC1,3,0,-2,0,-26
S=c1[nH]nc(-c2ccccc2Cl)n1/N=C/C=C/c1ccco1,1,19,-4,0,-36*
COc1ccc2c(c1)CC(C(=O)NCCCN1CCN(c3ccccc3F)CC1)CO2 (stereo unspecified),3,1,-3,0,-19
